This is an account of results in ChEMBL document CHEMBL2218924, “A broad activity screen in support of a chemogenomic map for kinase signalling research and drug discovery” (Biochem J, 2013).

For test [1], the target named is Death-associated protein kinase 1 (Homo sapiens) (UniProt P53355). To be noted: at 10 µM.
The target in test [2] is Death-associated protein kinase 2 (Homo sapiens) (UniProt Q9UIK4). To be noted: at 1 µM.
Test [3] has the same target. To be noted: at 10 µM.
Test [4] concerns the target T1, Serine/threonine-protein kinase DCLK2 (Homo sapiens) (UniProt Q8N568).
T1 sequence (whole entry): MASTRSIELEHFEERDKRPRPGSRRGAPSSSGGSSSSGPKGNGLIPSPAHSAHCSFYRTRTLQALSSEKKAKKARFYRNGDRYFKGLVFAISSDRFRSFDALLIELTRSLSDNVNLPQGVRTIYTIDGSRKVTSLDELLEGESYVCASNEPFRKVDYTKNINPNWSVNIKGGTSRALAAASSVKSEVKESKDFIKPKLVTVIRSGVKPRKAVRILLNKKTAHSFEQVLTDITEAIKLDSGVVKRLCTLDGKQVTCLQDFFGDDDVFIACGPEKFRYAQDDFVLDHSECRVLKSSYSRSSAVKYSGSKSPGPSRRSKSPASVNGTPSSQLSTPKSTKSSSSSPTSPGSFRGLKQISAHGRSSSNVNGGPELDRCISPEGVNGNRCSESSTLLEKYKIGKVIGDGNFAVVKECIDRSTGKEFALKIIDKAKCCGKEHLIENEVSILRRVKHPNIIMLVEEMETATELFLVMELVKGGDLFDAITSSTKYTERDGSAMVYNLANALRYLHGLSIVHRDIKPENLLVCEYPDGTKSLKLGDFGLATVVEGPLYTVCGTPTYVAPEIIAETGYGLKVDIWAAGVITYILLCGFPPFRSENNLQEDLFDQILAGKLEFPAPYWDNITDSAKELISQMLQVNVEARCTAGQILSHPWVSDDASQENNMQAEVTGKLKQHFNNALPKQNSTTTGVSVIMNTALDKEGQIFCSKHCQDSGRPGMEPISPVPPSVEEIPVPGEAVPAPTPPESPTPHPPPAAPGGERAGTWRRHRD
To be noted: at 1 µM.

In test [5] the target is T1, Serine/threonine-protein kinase DCLK2 (Homo sapiens). To be noted: at 10 µM.
Test [6] has as its target T2, Discoidin domain-containing receptor 2 (Homo sapiens) (UniProt Q16832).
T2 sequence (whole entry): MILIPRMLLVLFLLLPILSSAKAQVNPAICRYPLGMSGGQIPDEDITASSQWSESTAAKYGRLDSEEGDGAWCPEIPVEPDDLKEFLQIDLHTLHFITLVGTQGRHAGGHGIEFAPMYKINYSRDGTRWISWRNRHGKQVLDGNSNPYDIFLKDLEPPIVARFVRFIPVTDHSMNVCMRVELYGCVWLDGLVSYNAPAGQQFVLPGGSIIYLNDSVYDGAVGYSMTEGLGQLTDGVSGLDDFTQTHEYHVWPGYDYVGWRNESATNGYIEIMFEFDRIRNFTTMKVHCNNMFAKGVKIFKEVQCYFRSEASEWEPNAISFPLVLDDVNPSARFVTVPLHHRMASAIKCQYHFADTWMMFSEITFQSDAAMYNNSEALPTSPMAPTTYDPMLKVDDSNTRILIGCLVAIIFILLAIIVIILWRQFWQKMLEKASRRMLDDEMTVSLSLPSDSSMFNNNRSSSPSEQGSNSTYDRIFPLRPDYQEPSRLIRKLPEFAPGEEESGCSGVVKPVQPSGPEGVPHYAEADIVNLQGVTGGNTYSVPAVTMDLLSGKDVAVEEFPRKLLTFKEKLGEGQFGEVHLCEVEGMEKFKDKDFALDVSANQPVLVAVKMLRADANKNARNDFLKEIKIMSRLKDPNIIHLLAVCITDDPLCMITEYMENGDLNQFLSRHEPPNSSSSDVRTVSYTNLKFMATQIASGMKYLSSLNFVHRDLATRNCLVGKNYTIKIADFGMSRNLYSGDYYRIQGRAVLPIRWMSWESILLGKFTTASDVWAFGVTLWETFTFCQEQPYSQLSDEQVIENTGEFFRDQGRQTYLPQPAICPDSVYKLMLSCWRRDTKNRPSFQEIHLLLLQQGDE
To be noted: at 1 µM.

Test [7] has as its target T2, Discoidin domain-containing receptor 2 (Homo sapiens). To be noted: at 10 µM.
Test [8] deals with T3, Myotonin-protein kinase (Homo sapiens) (UniProt Q09013).
T3 sequence (whole entry): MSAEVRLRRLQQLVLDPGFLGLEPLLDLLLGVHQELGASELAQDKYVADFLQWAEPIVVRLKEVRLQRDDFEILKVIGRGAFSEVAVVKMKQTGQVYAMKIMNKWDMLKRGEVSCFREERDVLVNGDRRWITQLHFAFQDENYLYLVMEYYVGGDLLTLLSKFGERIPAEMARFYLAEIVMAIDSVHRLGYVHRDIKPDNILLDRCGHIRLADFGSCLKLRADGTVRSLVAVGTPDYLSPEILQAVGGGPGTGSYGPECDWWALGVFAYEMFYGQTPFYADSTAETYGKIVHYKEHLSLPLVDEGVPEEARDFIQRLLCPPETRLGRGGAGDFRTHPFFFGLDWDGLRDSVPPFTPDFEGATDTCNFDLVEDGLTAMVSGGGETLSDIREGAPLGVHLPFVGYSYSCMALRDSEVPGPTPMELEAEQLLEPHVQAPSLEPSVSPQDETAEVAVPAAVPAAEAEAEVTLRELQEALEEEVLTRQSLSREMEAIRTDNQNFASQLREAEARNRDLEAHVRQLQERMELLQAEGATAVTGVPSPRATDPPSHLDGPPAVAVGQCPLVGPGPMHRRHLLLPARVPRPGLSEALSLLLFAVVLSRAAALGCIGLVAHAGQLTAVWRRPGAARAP
To be noted: at 1 µM.

Test [9] deals with T3, Myotonin-protein kinase (Homo sapiens). To be noted: at 10 µM.
For test [10], the target named is T4, Serine/threonine-protein kinase 17A (Homo sapiens) (UniProt Q9UEE5).
T4 sequence (whole entry): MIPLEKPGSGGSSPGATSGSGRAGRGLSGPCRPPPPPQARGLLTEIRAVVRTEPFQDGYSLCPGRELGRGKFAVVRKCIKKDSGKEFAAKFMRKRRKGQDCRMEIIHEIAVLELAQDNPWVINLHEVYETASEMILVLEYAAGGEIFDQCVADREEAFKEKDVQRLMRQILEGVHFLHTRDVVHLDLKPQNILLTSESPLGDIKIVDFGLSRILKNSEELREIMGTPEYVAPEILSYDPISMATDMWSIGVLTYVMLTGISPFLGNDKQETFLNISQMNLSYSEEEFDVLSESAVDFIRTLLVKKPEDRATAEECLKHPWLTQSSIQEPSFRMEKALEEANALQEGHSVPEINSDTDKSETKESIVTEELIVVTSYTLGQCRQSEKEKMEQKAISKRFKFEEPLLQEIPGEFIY
To be noted: at 1 µM.

Test [11] concerns the target T4, Serine/threonine-protein kinase 17A (Homo sapiens). To be noted: at 10 µM.
Test [12] has as its target T5, Dual specificity tyrosine-phosphorylation-regulated kinase 2 (Homo sapiens) (UniProt Q92630).
T5 sequence (whole entry): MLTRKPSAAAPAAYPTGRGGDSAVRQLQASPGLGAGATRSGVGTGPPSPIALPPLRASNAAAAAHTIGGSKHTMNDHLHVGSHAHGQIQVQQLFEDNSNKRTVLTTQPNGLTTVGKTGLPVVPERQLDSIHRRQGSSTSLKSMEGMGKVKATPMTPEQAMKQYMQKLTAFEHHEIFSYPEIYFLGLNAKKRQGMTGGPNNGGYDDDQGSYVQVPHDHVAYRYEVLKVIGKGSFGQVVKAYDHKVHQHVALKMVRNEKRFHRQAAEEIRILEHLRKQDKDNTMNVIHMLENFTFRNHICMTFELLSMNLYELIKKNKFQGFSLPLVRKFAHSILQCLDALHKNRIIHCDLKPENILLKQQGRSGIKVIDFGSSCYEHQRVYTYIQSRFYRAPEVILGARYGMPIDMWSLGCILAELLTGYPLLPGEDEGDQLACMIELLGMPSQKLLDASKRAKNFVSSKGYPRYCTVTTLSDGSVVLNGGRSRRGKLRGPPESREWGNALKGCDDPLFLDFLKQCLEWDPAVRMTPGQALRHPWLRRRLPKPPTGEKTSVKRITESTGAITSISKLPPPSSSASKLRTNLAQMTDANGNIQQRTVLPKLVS
The following applies: at 1 µM.

The target in test [13] is T5, Dual specificity tyrosine-phosphorylation-regulated kinase 2 (Homo sapiens). The following applies: at 10 µM.
Test [14] has as its target T6, Ephrin type-A receptor 1 (Homo sapiens) (UniProt P21709).
T6 sequence (whole entry): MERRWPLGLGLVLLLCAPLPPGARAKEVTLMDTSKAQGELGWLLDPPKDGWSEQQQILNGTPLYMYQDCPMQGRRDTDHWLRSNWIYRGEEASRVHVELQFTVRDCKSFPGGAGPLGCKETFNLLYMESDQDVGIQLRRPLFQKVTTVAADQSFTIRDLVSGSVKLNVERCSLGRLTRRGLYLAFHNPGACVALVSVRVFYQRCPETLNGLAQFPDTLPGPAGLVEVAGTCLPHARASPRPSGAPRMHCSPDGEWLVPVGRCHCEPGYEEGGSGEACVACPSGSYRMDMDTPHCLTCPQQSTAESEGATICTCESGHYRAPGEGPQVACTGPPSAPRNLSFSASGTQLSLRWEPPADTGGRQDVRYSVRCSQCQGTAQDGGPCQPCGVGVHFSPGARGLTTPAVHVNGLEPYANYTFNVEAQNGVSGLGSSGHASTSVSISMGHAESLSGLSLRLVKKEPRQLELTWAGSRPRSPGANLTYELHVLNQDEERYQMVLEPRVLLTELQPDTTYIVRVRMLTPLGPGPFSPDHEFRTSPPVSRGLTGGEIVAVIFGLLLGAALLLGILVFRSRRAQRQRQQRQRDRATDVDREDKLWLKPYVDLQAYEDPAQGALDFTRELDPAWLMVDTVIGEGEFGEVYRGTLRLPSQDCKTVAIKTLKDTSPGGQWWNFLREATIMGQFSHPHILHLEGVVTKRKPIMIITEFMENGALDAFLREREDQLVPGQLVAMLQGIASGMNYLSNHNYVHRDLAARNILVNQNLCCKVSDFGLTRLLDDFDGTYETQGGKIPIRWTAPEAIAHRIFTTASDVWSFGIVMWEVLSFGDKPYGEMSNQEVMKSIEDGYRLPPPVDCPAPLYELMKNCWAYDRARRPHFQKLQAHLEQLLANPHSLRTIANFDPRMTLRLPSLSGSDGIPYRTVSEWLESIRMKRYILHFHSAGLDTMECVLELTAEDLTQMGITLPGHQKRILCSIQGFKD
The following applies: at 1 µM.

Test [15] has as its target T6, Ephrin type-A receptor 1 (Homo sapiens). The following applies: at 10 µM.
Test [16] addresses Ephrin type-A receptor 2 (Homo sapiens) (UniProt P29317). The following applies: at 1 µM.
The target is the same in test [17]. The following applies: at 10 µM.
For test [18], the target named is T7, Ephrin type-A receptor 3 (Homo sapiens) (UniProt P29320).
T7 sequence (whole entry): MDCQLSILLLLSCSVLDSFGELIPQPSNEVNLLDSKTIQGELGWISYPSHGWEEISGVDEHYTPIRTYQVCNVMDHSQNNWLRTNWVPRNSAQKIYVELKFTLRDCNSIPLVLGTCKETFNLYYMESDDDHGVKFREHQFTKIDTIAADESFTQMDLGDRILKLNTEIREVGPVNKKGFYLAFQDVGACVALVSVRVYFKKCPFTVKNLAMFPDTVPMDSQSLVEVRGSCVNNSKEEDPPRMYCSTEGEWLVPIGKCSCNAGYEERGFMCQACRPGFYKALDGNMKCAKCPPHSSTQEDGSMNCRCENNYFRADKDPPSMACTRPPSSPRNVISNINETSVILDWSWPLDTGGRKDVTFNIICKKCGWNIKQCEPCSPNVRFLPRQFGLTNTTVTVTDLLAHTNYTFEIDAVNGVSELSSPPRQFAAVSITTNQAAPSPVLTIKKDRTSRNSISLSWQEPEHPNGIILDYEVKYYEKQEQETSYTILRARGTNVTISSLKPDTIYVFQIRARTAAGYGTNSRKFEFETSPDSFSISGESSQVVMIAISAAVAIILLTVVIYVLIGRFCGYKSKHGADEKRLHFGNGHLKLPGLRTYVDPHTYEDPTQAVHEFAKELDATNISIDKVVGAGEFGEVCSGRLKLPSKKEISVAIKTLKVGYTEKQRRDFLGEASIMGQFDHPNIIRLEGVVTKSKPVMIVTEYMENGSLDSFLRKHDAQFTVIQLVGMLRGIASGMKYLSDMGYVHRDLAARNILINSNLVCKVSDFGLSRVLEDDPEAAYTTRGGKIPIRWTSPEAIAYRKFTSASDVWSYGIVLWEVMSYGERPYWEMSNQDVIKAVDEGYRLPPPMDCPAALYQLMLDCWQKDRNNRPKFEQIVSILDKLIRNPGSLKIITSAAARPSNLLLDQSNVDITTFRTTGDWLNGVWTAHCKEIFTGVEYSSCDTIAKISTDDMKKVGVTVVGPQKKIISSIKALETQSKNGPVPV
To be noted: at 1 µM.

Sequence of Death-associated protein kinase 2 (Homo sapiens) (Q9UIK4 whole entry, looked up): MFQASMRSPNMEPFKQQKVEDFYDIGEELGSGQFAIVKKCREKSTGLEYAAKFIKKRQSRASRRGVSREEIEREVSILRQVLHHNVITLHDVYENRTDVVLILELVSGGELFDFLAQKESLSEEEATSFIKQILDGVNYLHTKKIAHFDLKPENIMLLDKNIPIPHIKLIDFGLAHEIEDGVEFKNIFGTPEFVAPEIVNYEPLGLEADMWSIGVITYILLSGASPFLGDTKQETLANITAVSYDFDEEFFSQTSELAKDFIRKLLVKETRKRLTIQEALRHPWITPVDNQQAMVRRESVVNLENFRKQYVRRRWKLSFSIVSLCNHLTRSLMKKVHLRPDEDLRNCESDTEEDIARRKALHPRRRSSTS
Sequence of Ephrin type-A receptor 2 (Homo sapiens) (P29317 whole entry): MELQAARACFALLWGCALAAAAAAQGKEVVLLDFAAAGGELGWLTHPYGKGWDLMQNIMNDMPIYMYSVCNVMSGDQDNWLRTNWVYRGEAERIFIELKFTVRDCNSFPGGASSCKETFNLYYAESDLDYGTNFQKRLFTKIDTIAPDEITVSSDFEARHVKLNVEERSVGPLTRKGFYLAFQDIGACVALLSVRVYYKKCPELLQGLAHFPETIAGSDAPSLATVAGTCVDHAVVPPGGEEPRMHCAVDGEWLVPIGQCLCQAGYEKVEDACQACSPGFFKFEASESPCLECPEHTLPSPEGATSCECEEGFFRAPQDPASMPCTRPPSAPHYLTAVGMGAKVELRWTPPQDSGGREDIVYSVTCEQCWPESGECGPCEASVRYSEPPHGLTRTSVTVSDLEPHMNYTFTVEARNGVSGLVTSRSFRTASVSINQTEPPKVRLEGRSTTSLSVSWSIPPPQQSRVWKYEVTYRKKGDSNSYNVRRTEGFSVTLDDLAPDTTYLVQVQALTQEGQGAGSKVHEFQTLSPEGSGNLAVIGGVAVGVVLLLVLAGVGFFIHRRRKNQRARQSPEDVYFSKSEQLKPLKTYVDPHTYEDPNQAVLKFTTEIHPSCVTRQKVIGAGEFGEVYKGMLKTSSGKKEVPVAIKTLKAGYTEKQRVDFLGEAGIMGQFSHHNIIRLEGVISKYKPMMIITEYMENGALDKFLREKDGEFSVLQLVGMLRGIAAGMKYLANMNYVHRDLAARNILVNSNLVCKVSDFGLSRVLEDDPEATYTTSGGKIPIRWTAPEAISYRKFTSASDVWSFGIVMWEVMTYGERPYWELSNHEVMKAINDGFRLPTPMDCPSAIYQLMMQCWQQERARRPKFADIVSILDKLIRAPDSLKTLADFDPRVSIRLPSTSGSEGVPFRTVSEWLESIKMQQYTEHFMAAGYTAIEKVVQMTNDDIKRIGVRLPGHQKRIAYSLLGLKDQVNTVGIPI
Sequence of Death-associated protein kinase 1 (Homo sapiens) (P53355 whole entry, looked up): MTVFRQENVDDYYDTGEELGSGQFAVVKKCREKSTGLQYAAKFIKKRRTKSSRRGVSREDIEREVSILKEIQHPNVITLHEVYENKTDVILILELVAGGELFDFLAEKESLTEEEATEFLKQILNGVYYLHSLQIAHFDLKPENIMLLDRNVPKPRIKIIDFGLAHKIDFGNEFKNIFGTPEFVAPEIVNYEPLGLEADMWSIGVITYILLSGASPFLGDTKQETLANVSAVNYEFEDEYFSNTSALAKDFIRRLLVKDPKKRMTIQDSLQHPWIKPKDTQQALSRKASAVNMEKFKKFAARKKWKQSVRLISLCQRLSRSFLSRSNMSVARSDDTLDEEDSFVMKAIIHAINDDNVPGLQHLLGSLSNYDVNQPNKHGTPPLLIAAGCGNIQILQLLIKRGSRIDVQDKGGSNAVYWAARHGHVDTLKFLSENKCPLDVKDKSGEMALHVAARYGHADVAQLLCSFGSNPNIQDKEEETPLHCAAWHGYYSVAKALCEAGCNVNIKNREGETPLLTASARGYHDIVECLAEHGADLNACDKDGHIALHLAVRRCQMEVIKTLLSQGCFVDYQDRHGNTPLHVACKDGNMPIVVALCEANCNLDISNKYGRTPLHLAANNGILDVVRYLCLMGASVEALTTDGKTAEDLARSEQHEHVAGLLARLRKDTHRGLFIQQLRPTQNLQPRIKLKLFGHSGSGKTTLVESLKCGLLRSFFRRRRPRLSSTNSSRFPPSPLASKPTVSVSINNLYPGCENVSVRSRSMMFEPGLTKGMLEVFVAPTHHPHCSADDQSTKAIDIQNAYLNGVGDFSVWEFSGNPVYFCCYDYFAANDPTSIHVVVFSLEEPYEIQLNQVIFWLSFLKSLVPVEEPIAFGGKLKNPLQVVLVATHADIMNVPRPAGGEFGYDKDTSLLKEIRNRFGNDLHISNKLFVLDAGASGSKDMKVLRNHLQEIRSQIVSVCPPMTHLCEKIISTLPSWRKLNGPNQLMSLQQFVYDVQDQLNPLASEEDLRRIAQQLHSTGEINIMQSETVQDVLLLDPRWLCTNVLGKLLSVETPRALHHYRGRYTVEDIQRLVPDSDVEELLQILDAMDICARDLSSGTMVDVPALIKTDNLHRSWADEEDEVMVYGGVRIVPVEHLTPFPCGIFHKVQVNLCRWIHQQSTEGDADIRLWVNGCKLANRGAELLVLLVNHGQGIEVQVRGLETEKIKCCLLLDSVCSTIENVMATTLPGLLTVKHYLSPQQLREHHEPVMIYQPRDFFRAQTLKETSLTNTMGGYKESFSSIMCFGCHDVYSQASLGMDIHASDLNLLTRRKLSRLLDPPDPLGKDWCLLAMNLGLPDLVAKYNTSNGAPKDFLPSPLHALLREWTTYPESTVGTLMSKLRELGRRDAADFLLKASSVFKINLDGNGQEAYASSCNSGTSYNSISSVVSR

As for `CC(=O)O/N=C1\C(=C2\C(=O)Nc3cc(Br)ccc32)Nc2ccccc21`, the residual activity in test [1] stood at 84%; in [2], 86%; in test [3] it was 65%; in test [4] it was 107%; in test [5] it was 94%; in test [6], 91%. Besides, the residual activity in test [7] came to 71%; in test [8], 106%; in test [9] it was 89%; in [10], 63%; in [11] it was 31%; in test [12] it was 96%. Also, the residual activity is 92% in test [13]; 84% in test [14]; 71% in test [15]; 92% in [16]; 59% in [17]; 74% in [18].

As for `N#C/C(=C(\N)Sc1ccc(N)cc1)c1ccccc1C(F)(F)F`, the residual activity in test [1] is 78%; in [2] it was 98%; in test [3] it was 103%; in [4], 102%; in test [5], 99%; in [6], 91%. Also, the residual activity in test [7] is 108%; in test [8] it was 95%; in test [9] it was 85%; in test [10], 96%; in test [11], 118%; in test [12], 105%. Further, the residual activity turned out to be 95% in [13]; 94% in test [14]; 82% in [15]; 98% in [16]; 111% in test [17]; 96% in [18].

For orientation: residual activity means the signal under treatment as a percentage of the control signal.
